This is one part of the list. A number with no mark means an inactive call. The source made the active and inactive calls. No stated cut-off is given here; in the data, active means inhibition above about 0.66%; inactive means the rest.

The test deals with Beta-lactamase TEM (Escherichia coli) (UniProt P62593). Put plainly: Serine beta-lactamase TEM-1 inhibition, biochemical epi-absorbance counter-screen for IMP-1/VIM-2 inhibitor program (AID 2184). The settings on record: TEM-1 beta-lactamase, nitrocefin absorbance inhibition; at 5.6 µM; hits give high values. In general terms: A counterscreen serves to expose hits that act by an unwanted route or on another target.
Beta-lactamase TEM (Escherichia coli), sequence (P62593 whole entry, looked up): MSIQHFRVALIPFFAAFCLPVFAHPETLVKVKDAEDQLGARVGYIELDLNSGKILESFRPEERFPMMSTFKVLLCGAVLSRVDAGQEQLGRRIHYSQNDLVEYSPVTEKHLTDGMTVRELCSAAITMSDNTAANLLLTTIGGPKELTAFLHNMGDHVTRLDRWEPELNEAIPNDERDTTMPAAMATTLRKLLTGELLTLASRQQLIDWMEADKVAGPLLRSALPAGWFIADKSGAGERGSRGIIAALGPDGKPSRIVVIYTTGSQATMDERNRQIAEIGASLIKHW
A word on the inhibition: it is the relative decrease from the control value, in per cent. Consider `C/C(=N\Nc1ccc(S(N)(=O)=O)cc1[N+](=O)[O-])c1cccs1`, for which the inhibition was 1.6% (active). As for `Nc1c(C(=O)c2cccs2)sc2nsc(SCCN3CCCCC3)c12`, the inhibition was 23.4% (active). Take `Cc1cc2nc3c(=O)n(Cc4ccccc4)c(=O)[nH]c3nc2cc1N`: the inhibition was 30.2% (active). In the case of `Oc1ccc2ccc3cccc[n+]3c2c1`, the inhibition was 25.5% (active). In the case of `c1ccc(-c2nccc(-c3ccc(-n4cnc5ccccc54)cc3)n2)nc1`, the inhibition was -3.39%. Take `NC(=O)c1ccc(NC(=O)COC(=O)c2c3c(nc4ccccc24)/C(=C\c2ccc4c(c2)OCO4)CCC3)cc1`: the inhibition is -4.26%. The result for `NS(=O)(=O)c1ccc(NC(=O)COC(=O)c2c3c(nc4ccccc24)/C(=C\c2ccc4c(c2)OCO4)CCC3)cc1` reads -4.87%. As to `CN1C(=O)c2cccc3c(N)ccc(c23)C1=O`, the inhibition is 49.7% (active). On to `Cc1nn(C)cc1N1C(=O)c2cccc3c(N)ccc(c23)C1=O`, for which the inhibition is 43.9% (active).

On to `CCC(=C/c1sc2ccc3ccccc3c2[n+]1C)/C=C1\Sc2ccc3ccccc3c2N1C`, for which the inhibition was -0.12%. For `COc1cc(/C=C2/SC(=S)N(Cc3ccccc3)C2=O)cc(OC)c1O`, the inhibition is 12.7% (active).
